Results filed as inconclusive are left out. A call without a number means that no potency is given here. Calls of active or inactive are those of the source. Unless noted, the call rests on the fitted dose curve.
Assays:
[1] = target: Alpha-galactosidase (Coffea arabica) (UniProt Q42656); experiment: Counterscreen for Glucocerebrosidase Inhibitors: qHTS Assay for Coffee Bean alpha-Galactosidase at pH 4.5 (AID 957; active means well fitted curve in the direction sought with a large enough effect; an effect the other way counts as inactive or inconclusive; further: series mostly up to about 77 µM)
Summary of the method: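 Fluorogenic read-out: 4-methylumbelliferone at Ex 365/Em 440 nm after NaOH/glycine stop (pH 10). Enzyme 2 nM, 4-MU-alpha-galactoside 80 uM, citrate buffer pH 4.5, 20 min RT; normalized to no-enzyme and enzyme controls.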

[2] = target: Alpha-galactosidase (Coffea arabica) (UniProt Q42656); experiment: Counterscreen for Glucocerebrosidase Inhibitors: qHTS Assay for Coffee Bean alpha-Galactosidase at pH 5.9 (AID 998; active means well fitted curve in the direction sought with a large enough effect; an effect the other way counts as inactive or inconclusive)
Summary of the method: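 In 50 mM citric acid pH 5.9 with 0.005% Tween-20, coffee bean enzyme hydrolyses 80 uM 4-MU alpha-D-galactopyranoside over 20 min at RT. Activity is normalized to controls; AC50 comes from Hill-modelled concentration-response data.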

[3] = Inducers of the Endoplasmic Reticulum Stress Response (ERSR) in human glioma: Validation (AID 504836; active means well fitted curve in the direction sought with a large enough effect; an effect the other way counts as inactive or inconclusive)
Summary of the method: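 Stably transfected U87-MG human glioma cells carrying a GRP78-based luminescent sensor were seeded at 1000 cells/well, pin-dosed with compounds and incubated 16 h. Luciferase reagent was then added, and end-point luminescence was read after 10 min at room temperature.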

[4] = qHTS for Inhibitors of the Functional Ribonucleoprotein Complex (vRNP) of Lassa (LASV) Arenavirus: LASV Primary Screen - GLuc reporter signal (AID 1347082; calls by dose curve; tested in HEK293 reporter line; further: series mostly up to about 57 µM; nearly all actives have a fitted effect of over 60% in size)
[5] = qHTS for Inhibitors of the Functional Ribonucleoprotein Complex (vRNP) of Lassa (LASV) Arenavirus: Viability assay - alamar blue signal for LASV Primary Screen (AID 1347083; calls by dose curve; tested in HEK293 reporter line; further: series mostly up to about 57 µM; nearly all actives have a fitted effect of over 80% in size)
[6] = qHTS for Inhibitors of the Functional Ribonucleoprotein Complex (vRNP) of Lymphocytic Choriomeningitis Arenaviruses (LCMV): Viability assay - alamar blue signal for LCMV Primary Screen (AID 1347085; calls by dose curve; tested in HEK293 reporter line; further: series mostly up to about 57 µM; nearly all actives have a fitted effect of over 80% in size)
[7] = target: Nucleoprotein (Lymphocytic choriomeningitis virus (strain Armstrong)) (UniProt P09992); experiment: qHTS for Inhibitors of the Functional Ribonucleoprotein Complex (vRNP) of Lymphocytic Choriomeningitis Arenaviruses (LCMV): LCMV Primary Screen - GLuc reporter signal (AID 1347086); further: series mostly up to about 57 µM; nearly all actives have a fitted effect of over 70% in size
[8] = target: Estrogen receptor (Homo sapiens) (UniProt P03372); experiment: qHTS assay for small molecule agonists of estrogen receptor alpha signaling (AID 588514); further: nearly all actives have a fitted effect of over 70% in size
Summary of the method: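 Read-out: CCF4 fluorescence from a beta-lactamase reporter in ER-alpha-UAS-bla HEK 293 cells after 18 hrs of compound exposure at 37 C. Normalized to 20 nM 17-beta-estradiol (100%) and DMSO (0%).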

[9] = target: Bile acid receptor (Homo sapiens) (UniProt Q96RI1); experiment: qHTS assay for small molecule antagonists of farnesoid X receptor signaling (AID 588526)
Summary of the method: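 Concentration-response titrations were fitted to the Hill equation for half-maximal inhibition and maximal response, with data normalised to 50 uM chenodeoxycholic acid and DMSO control wells. Cells: FXR-UAS-bla HEK293T, dialyzed FBS.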

[10] = target: Bile acid receptor (Homo sapiens) (UniProt Q96RI1); experiment: qHTS assay for small molecule agonists of farnesoid X receptor signaling (AID 588527); settings: HEK293T FXR-UAS-bla, beta-lactamase ratio, 16 h; activation: stronger effect = higher value; further: series mostly up to about 77 µM
Summary of the method: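 Quantitative HTS used FXR-UAS-bla HEK293T cells with 16 h compound incubation at 37 C. EC50 values came from concentration-response curves normalized to chenodeoxycholic acid.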

[11] = target: Glucocorticoid receptor (Homo sapiens) (UniProt P04150); experiment: qHTS assay for small molecule agonists of glucocorticoid receptor signaling (AID 588532; active means well fitted curve in the direction sought with a large enough effect in the signal ratio, with a control signal flat; the % refers to the signal ratio); settings: HeLa MMTV-bla, beta-lactamase ratio, agonist, 18 h; stronger effect = higher value; percent of dexamethasone control, DMSO zero
Summary of the method: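 MMTV-bla HeLa, beta-lactamase reporter; medium with 1% charcoal/dextran-stripped FBS; cpds up to 92 uM, 18 h, 37 C; CCF4 readout 460/530 nm; Hill fit → EC50, efficacy vs 0.1 uM dexamethasone = 100%.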

[12] = target: Glucocorticoid receptor (Homo sapiens) (UniProt P04150); experiment: qHTS assay for small molecule antagonists of glucocorticoid receptor signaling (AID 588533; active means well fitted inhibition curve with a large enough effect in the signal ratio, with a control signal flat, not every such curve was filed as active; the % refers to the signal ratio;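 further: cells stimulated with 2 nM dexamethasone as agonist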)
Summary of the method: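 Antagonist-mode qHTS: compound titrations added to GRE-bla HeLa cells, then dexamethasone 2 nM final; 18 h, 37 C. CCF4 FRET fluorescence normalized to dexamethasone and DMSO; IC50 from Hill fit.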

[13] = target: Peroxisome proliferator-activated receptor delta (Homo sapiens) (UniProt Q03181); experiment: qHTS assay for small molecule agonists of peroxisome proliferator-activated receptor delta signaling (AID 588534)
Summary of the method: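 Titration series tested in agonist mode on beta-lactamase reporter cells; 18 hrs at 37 C after a 5 hr pre-incubation. Readout: CCF4 fluorescence, 2 hrs RT. Hill equation gives EC50 and maximal response.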

[14] = qHTS assay for small molecule antagonists of peroxisome proliferator-activated receptor delta signaling (AID 588535; active means well fitted inhibition curve with a large enough effect in the signal ratio, with a control signal flat, not every such curve was filed as active; the % refers to the signal ratio;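 on max response: cells co-treated with a PPAR-delta agonist as stimulator during compound exposure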); settings: HEK293T PPARd-UAS-bla, beta-lactamase FRET ratio, 18 h; 460 nm channel
Summary of the method: (§1)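 Compounds tested in titration on PPAR-delta-UAS-bla HEK293T cells grown in charcoal/dextran-stripped serum (2%); beta-lactamase activity read via CCF4 emission at 460 and 530 nm.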

[15] = target: Peroxisome proliferator-activated receptor delta (Homo sapiens) (UniProt Q03181); experiment: as above
Summary of the method: as §1

[16] = target: Peroxisome proliferator-activated receptor gamma (Homo sapiens) (UniProt P37231); experiment: qHTS assay for small molecule agonists of peroxisome proliferator-activated receptor gamma signaling (AID 588536; active means well fitted curve in the direction sought with a large enough effect in the signal ratio, with a control signal flat, not every such curve was filed as active; the % refers to the signal ratio)
Summary of the method: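 Using GeneBLAzer HEK293 cells, response was quantified by CCF4 fluorescence and normalized between basal DMSO (0%) and rosiglitazone 2 uM (100%); curves yielded half-maximal stimulation concentration and efficacy.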

[17] = target: Vitamin D3 receptor (Homo sapiens) (UniProt P11473); experiment: qHTS assay for small molecule antagonists of vitamin D receptor signaling (AID 588541);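 further: receptor activated by calcitriol during compound treatment; series mostly up to about 77 µM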
Summary of the method: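 VDR-UAS-bla HEK293T cells (2000/well, 2% charcoal-stripped FBS) were treated with titrated compounds plus 1-alpha,25-dihydroxyvitamin D3 (50 nM or 3 nM final) for 16 h at 37 C. CCF4 beta-lactamase fluorescence was read; Hill fits gave IC50.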

[18] = target: Vitamin D3 receptor (Homo sapiens) (UniProt P11473); experiment: qHTS assay for small molecule agonists of vitamin D receptor signaling (AID 588543)
Summary of the method: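 VDR-UAS-bla HEK293T cells, 2000/well, 2% charcoal-stripped FBS; compound titration 16 h at 37 C; CCF4 beta-lactamase ratio read. Normalized to 50 nM 1-alpha,25-dihydroxyvitamin D3 (100%) and DMSO; Hill fit gives EC50, efficacy.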

[19] = qHTS assay for small molecule agonists of retinoid X receptor alpha signaling (AID 588544); settings: HEK293T RXRa-UAS-bla, beta-lactamase reporter, 18 h; 530 nm emission
[20] = target: Retinoic acid receptor RXR-alpha (Homo sapiens) (UniProt P19793); experiment: as above
[21] = target: Thyroid hormone receptor beta (Homo sapiens) (UniProt P10828); experiment: qHTS assay for small molecule agonists of thyroid hormone receptor beta signaling (AID 588545)
Summary of the method: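 TR-UAS-bla GripTite HEK 293 cells (2500/well, medium with 2% charcoal/dextran FBS) were treated in agonist mode for 18 h at 37 C, titrated. Beta-lactamase was read by CCF4 ratio after 2 h; normalized to 10 nM T3 (100%) and DMSO, Hill-fitted for EC50 and efficacy.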

[22] = qHTS assay for small molecule antagonists of retinoid X receptor alpha signaling (AID 588546; active means well fitted inhibition curve with a large enough effect in the signal ratio, with a control signal flat, not every such curve was filed as active; the % refers to the signal ratio;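 further: cells stimulated with 9-cis-retinoic acid as agonist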); settings: HEK293T RXRa-UAS-bla, beta-lactamase ratio, antagonist mode; measured here: W530 green channel, cytotoxicity proxy
Summary of the method: (§2)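 Beta-lactamase reporter inhibition, read as CCF4 fluorescence ratio (ex 405, em 460/530 nm) after 2 h at RT. HEK293T UAS-bla cells, 2500/well, were stimulated with 9-cis-RA at 500 or 100 nM final alongside test compound for 18 h at 37 C.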

[23] = target: Retinoic acid receptor RXR-alpha (Homo sapiens) (UniProt P19793); experiment: as above; settings: HEK293T RXRa-UAS-bla, beta-lactamase ratio, antagonist mode
Summary of the method: as §2

[24] = qHTS assay for small molecule agonists of the antioxidant response element (ARE) signaling pathway (AID 651741; active means well fitted activation curve with a large enough effect in the signal ratio; the % refers to the signal ratio)
Summary of the method: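 Beta-lactamase reporter expression driven by the antioxidant response element in HepG2 cells was detected by fluorescence with LiveBLAzer B/G FRET substrate (2 h, room temperature) following 16 h compound treatment at 37 C.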

[25] = qHTS assay for small molecule activators of the nuclear factor-kappa B (NF-kB) signaling pathway (AID 651749; active means well fitted activation curve with a large enough effect in the signal ratio; the % refers to the signal ratio; further: series mostly up to about 77 µM); settings: NF-kB-bla ME-180 cells, beta-lactamase FRET ratio, 16 h; activation: stronger effect = higher value
Summary of the method: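 Beta-lactamase reporter expression, controlled by NF-kB response elements in ME-180 cells, was quantified fluorometrically via FRET disruption; cells at 2,000/well had been incubated with 23 nL test compound for 16 hr.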

[26] = qHTS assay for environmental chemicals that activate the Aryl hydrocarbon Receptor (AhR) signaling pathway (AID 651777; active means well fitted curve in the direction sought with a large enough effect; an effect the other way counts as inactive or inconclusive; further: nearly all actives have a fitted effect of over 15% in size); settings: 1A2-DRE human hepatoma cells, luciferase, 24 h; activation: stronger effect = higher value
Summary of the method: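 Luminescence read-out: One-Glo added for 30 min at RT after 24 hr compound treatment (37 C, 5% CO2) of human hepatoma cells expressing a DRE/CYP1A2 promoter–luciferase reporter; increased signal indicates AhR activation.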

[27] = target: Peroxisome proliferator-activated receptor alpha (Homo sapiens) (UniProt Q07869); experiment: qHTS assay for small molecule agonists of the peroxisome proliferator-activated receptor alpha (PPARalpha) signaling pathway (AID 651778; active means well fitted curve in the direction sought with a large enough effect; an effect the other way counts as inactive or inconclusive); settings: PathHunter PPARalpha complementation, chemiluminescence, 6 h; stronger effect = higher value
Summary of the method: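 Cells plated at 2,000/well and held overnight at 37 C, 5% CO2, then compound added by pin tool for 6 hr; after PathHunter detection reagent and 60 min at room temperature, chemiluminescence from enzyme complementation was read.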

[28] = qHTS assay for small molecule agonists of the antioxidant response element (ARE) signaling pathway measured by Nrf2-dependant transcriptional activity - cell viability counter screen (AID 720653; active means well fitted curve in the direction sought with a large enough effect in the repeat runs; an effect the other way counts as inactive or inconclusive); settings: ARE-bla HepG2 viability, CellTiter-Glo ATP luminescence, 16 h; max response: stronger effect = lower value
Summary of the method: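 ARE-bla HepG2 cells (2,000/well) rested 5 hrs at 37C/5% CO2, then exposed to compounds in DMSO for 16 hrs. Viability was read in the same wells as intracellular ATP by luminescence, 30 min at room temperature after reagent addition.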

[29] = qHTS assay for cell viability of HEK293 cells (AID 743288; active means well fitted curve in the direction sought with a large enough effect; an effect the other way counts as inactive or inconclusive; further: nearly all actives have a fitted effect of over 50% in size); settings: ATP luminescence (CellTiter-Glo), 18 h; max response: stronger effect = lower value
Summary of the method: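 Steps: plate 2,000 parental HEK293 cells per well; incubate ≥5 h, 37 C; add compounds in DMSO; incubate 18 h, 37 C; add CellTiter-Glo; wait 30 min at room temperature; read luminescence.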

[30] = qHTS assay for cell viability of the p53RE-bla HCT-116 cell line (AID 743292; active means well fitted curve in the direction sought with a large enough effect; an effect the other way counts as inactive or inconclusive; further: nearly all actives have a fitted effect of over 55% in size)
Summary of the method: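 Luminescent ATP quantitation (CellTiter-Glo) served as the viability read-out; reagent was added after 16 h compound exposure at 37 C and read after 30 min at room temperature. Cells: p53RE-bla HCT-116, 4,000 per well.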

[31] = target: Nuclear receptor subfamily 1 group I member 2 (Rattus norvegicus) (UniProt Q9R1A7); experiment: qHTS assay for small molecule activators of the rat pregnane X receptor (rPXR) signaling pathway (AID 651751; call rule not given here); settings: rPXR reporter cells, luciferase (One-Glo), 24 h
[32] = qHTS assay for small molecule activators of the human pregnane X receptor (PXR) signaling pathway (AID 720659; call rule not given here)

Chain of Bile acid receptor (Homo sapiens) (Q96RI1 whole entry, looked up): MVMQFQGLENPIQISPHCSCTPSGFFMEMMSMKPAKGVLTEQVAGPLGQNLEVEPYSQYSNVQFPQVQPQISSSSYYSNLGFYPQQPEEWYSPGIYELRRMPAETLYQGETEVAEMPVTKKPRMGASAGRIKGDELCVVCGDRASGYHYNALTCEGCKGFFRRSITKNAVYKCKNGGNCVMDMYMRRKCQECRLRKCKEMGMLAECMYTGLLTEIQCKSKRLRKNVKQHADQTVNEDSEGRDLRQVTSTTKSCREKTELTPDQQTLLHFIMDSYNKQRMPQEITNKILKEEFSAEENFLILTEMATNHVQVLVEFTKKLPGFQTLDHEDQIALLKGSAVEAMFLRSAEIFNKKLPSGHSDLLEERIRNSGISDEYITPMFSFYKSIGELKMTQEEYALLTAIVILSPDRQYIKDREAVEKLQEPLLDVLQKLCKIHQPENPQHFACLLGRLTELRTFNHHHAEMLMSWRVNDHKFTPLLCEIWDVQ
Chain of Nucleoprotein (Lymphocytic choriomeningitis virus (strain Armstrong)) (P09992 whole entry, looked up): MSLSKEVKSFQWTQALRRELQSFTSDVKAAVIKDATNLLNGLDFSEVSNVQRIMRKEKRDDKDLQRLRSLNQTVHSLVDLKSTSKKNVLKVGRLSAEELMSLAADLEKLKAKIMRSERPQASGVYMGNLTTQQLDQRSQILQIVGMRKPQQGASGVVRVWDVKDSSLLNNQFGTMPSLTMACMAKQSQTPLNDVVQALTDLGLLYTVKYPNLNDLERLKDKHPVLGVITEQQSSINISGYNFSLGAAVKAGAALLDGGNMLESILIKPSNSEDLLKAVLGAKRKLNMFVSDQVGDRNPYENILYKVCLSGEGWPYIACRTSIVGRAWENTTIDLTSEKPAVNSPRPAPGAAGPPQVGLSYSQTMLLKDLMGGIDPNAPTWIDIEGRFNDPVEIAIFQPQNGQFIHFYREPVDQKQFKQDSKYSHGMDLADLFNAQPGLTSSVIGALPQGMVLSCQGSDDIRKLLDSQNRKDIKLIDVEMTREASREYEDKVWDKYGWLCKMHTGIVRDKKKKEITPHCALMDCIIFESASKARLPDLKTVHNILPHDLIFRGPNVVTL
Chain of Alpha-galactosidase (Coffea arabica) (Q42656 whole entry, looked up): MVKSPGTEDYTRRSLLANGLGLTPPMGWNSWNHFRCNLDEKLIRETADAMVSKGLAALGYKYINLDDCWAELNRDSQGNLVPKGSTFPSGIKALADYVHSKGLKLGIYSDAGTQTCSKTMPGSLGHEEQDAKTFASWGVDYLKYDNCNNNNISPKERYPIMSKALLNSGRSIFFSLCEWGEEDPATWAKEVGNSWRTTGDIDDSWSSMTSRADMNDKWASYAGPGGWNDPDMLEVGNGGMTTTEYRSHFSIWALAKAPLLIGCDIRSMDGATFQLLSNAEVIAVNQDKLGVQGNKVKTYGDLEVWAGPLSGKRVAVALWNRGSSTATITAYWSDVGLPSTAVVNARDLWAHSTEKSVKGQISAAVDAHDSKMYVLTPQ
Chain of Vitamin D3 receptor (Homo sapiens) (P11473 whole entry, looked up): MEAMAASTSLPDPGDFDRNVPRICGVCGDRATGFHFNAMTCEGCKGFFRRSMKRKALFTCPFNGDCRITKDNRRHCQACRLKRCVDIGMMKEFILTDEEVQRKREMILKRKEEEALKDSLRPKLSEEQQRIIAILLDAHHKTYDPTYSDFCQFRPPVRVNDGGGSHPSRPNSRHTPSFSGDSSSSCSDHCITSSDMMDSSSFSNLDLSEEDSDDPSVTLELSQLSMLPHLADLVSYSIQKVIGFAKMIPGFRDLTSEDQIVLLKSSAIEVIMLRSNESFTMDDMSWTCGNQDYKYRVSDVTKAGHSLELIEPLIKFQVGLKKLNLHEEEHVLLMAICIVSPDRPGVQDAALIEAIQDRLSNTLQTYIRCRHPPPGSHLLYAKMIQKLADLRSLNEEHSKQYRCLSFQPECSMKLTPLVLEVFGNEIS
Chain of Retinoic acid receptor RXR-alpha (Homo sapiens) (P19793 whole entry, looked up): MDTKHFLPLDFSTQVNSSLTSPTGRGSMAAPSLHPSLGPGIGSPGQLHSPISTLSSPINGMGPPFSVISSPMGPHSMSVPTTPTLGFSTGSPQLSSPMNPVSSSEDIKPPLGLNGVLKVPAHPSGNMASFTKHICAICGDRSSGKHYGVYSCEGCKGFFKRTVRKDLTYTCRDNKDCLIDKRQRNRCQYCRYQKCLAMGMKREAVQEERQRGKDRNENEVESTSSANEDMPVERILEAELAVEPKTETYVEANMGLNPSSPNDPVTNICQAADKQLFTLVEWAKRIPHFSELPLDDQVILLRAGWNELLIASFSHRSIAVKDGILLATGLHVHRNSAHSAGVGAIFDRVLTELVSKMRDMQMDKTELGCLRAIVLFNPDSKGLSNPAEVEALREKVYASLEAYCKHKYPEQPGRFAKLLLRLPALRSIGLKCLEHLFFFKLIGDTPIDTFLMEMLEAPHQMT
Chain of Glucocorticoid receptor (Homo sapiens) (P04150 whole entry, looked up): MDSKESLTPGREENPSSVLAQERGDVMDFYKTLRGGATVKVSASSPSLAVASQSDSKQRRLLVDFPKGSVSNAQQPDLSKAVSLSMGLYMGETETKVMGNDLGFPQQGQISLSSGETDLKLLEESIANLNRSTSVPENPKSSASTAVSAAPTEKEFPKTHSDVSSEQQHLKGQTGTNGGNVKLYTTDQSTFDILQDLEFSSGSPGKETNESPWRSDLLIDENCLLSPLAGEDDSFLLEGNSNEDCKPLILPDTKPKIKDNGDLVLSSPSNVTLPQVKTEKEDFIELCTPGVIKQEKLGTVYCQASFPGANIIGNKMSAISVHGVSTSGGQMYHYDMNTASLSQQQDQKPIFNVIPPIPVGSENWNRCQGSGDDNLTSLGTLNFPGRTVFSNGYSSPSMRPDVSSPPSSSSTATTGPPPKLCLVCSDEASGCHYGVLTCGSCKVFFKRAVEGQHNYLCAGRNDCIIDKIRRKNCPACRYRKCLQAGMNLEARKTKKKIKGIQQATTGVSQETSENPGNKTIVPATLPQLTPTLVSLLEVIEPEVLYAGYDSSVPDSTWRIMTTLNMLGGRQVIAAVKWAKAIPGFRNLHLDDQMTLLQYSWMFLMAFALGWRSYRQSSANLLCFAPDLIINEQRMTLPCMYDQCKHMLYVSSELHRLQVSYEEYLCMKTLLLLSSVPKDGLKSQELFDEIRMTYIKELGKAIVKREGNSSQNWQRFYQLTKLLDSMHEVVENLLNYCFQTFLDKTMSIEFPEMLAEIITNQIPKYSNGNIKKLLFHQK
Chain of Peroxisome proliferator-activated receptor delta (Homo sapiens) (Q03181 whole entry, looked up): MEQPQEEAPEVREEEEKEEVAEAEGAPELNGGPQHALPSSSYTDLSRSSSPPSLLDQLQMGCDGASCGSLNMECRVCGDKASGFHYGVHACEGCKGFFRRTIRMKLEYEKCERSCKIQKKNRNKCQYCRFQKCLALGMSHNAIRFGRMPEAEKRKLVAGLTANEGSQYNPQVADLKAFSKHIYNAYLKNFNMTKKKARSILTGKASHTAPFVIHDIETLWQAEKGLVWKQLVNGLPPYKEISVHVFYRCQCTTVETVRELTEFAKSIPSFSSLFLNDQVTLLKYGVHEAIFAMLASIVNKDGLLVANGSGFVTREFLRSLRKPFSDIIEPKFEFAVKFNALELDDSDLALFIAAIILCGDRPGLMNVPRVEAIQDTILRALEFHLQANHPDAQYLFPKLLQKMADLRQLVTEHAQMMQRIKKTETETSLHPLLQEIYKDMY
Chain of Peroxisome proliferator-activated receptor alpha (Homo sapiens) (Q07869 whole entry, looked up): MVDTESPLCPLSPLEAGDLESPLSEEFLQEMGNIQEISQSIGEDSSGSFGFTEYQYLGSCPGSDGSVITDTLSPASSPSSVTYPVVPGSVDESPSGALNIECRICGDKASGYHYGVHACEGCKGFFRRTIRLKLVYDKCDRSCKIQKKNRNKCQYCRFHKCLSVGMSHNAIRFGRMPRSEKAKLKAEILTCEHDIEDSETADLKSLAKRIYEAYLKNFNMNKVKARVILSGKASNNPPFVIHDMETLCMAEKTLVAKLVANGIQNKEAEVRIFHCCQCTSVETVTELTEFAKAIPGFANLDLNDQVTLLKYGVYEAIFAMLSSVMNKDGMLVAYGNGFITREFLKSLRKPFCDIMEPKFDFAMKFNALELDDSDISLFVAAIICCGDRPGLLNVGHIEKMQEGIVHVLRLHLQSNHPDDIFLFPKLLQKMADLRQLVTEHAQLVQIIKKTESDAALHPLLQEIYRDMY
Chain of Thyroid hormone receptor beta (Homo sapiens) (P10828 whole entry, looked up): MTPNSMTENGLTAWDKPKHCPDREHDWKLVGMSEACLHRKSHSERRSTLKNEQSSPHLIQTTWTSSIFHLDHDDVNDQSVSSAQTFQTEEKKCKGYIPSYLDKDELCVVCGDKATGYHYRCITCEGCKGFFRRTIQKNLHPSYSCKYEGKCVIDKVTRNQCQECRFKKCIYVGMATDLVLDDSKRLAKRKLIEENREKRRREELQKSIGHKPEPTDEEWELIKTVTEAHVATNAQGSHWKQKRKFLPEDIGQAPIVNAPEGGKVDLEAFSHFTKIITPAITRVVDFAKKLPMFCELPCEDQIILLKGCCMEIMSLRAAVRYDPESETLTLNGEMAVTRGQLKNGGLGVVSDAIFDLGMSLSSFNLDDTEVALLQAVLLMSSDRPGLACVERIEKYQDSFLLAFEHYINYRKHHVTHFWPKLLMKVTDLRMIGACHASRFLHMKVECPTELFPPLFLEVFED
Chain of Peroxisome proliferator-activated receptor gamma (Homo sapiens) (P37231 whole entry, looked up): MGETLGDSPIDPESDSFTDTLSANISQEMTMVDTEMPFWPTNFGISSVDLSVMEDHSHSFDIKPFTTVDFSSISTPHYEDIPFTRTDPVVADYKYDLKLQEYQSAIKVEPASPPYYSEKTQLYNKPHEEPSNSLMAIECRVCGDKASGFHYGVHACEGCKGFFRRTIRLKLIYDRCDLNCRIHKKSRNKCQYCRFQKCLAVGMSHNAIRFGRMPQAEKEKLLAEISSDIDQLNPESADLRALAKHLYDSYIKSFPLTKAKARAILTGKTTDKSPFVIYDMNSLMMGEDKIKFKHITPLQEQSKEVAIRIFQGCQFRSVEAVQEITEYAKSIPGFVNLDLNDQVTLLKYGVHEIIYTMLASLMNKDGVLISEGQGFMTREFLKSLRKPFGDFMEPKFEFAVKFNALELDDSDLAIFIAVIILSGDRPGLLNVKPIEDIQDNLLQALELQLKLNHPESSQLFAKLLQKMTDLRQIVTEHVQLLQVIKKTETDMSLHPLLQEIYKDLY

In the case of O=Nc1ccc2oc(=O)ccc2c1, the outcome [1] is reported as “inactive”, the outcome [2] is reported as “inactive” and the outcome [3] is reported as “inactive”. For the same compound, the Potency [4] was “inactive”, the Potency [5] was “inactive” and the Potency [6] was “inactive”. For the same compound, the Potency [7] was “inactive”.
With CCOP(=S)(OCC)SCSCC the Potency [8] was “inactive”, the Potency [9] was “inactive” and the activation [10] was 1.79% (inactive). For the same compound, the activation [11] was -1.34% (inactive), the Potency [12] was “inactive” and the Potency [13] was “inactive”. The max response [14] was 1.66%, the outcome [15] was “inactive” and the outcome [16] was “inactive”. For the same compound, the outcome [17] was “inactive”, the Potency [18] was “inactive” and the max response [19] was -8.57%. The outcome [20] was “inactive”, the Potency [21] was “inactive” and the max response [22] was -4.53%. The max response [23] was -2.19% (inactive), the Potency [24] was “inactive” and the activation [25] was -1.47% (inactive). For the same compound, the activation [26] was 2.07% (inactive), the max response [27] was -0.311% (inactive) and the max response [28] was 6.11% (inactive). For the same compound, the max response [29] was -10.1% (inactive), the outcome [30] was “inactive” and the Potency [4] was “inactive”. The Potency [5] was “inactive”, the Potency [6] was “inactive” and the Potency [7] was “inactive”. For the same compound, the max response [31] was 5.3% (inactive) and the outcome [32] was “inactive”.
With Nc1ncnc2c1ncn2C1CCCC1 the outcome [1] was “inactive”, the outcome [2] was “inactive” and the outcome [3] was “inactive”. For the same compound, the Potency [4] was “inactive”, the Potency [5] was “inactive” and the Potency [6] was “inactive”. The Potency [7] was “inactive”.
For COCCOCCOCCOC, the activation [10] was 4.16% (inactive), the Potency [4] was “inactive” and the Potency [5] was “inactive”. For the same compound, the Potency [6] was “inactive” and the Potency [7] was “inactive”.

Reference: PubChem BioAssay (NCATS)
